Test results from PubChem BioAssay.

Assay: sensitizers of A549 cells to miR-34 induction, primary screen, imaging, A549 dox-inducible miR-34, nuclei and caspase counts (AID 1347080); note: test concentration not given here
Details: A549 miR-34 inducible, Hoechst nuclei count, 48 h; measured here: total cells with miR-34 induction; stronger effect = lower value

**Q.** Which cell count does the source give for `CCCC(=O)NCCc1c2n(c3ccc(OC)cc13)CCCc1ccccc1-2` here?
**A.** 8600

**Q.** Which cell count does the source give for `Cn1ccnc1` here?
**A.** 11100

**Q.** With `Nn1nnc2ccccc21` as the compound, how does the cell count read?
**A.** 10600

**Q.** With `CCCn1c(=O)c2[nH]c(-c3ccc(S(=O)(=O)O)cc3)nc2n(CCC)c1=O` as the compound, how does the cell count read?
**A.** 10100

**Q.** Which cell count does the source give for `C[C@H](O)C(=O)C1=Nc2c(nc(N)[nH]c2=O)NC1` here?
**A.** 10200

**Q.** With `NC1(C(=O)O)CCc2cc(C(=O)O)ccc21` (configuration not stated) as the compound, how does the cell count read?
**A.** 10900

**Q.** For `Nc1nc(Cl)nc2c1ncn2[C@@H]1O[C@H](CO)[C@H](O)C1O` (some centres not stated), which cell count is on record?
**A.** 1860

**Q.** For `N[C@H](C(=O)O)[C@H](O)C(=O)O`, which cell count is on record?
**A.** 9780

**Q.** Which cell count does the source give for `C=C1C(=O)O[C@@H]2[C@H]3O[C@]3(C)CCC=C(C)CC[C@@H]12` here?
**A.** 5750

**Q.** With `C[C@@H]1C(=O)NC2=Nc3cccc(Cl)c3CN21` as the compound, how does the cell count read?
**A.** 9040

**Q.** For `CCNC(=O)[C@H]1O[C@@H](n2cnc3c(N)nc(NCCc4ccc(CCC(=O)O)cc4)nc32)C(O)[C@H]1O` (some centres not stated), which cell count is on record?
**A.** 9660

**Q.** Which cell count does the source give for `Cc1nc(N=Nc2ccc(S(=O)(=O)O)cc2S(=O)(=O)O)c(COP(=O)(O)O)c(C=O)c1O` here?
**A.** 9390

**Q.** With `O=C(Nc1cccc(C(=O)Nc2ccc(S(=O)(=O)O)c3cc(S(=O)(=O)O)cc(S(=O)(=O)O)c23)c1)Nc1cccc(C(=O)Nc2ccc(S(=O)(=O)O)c3cc(S(=O)(=O)O)cc(S(=O)(=O)O)c23)c1` as the compound, how does the cell count read?
**A.** 9650

**Q.** For `Nc1nc2[nH]c(=O)cnc2c(=O)[nH]1`, which cell count is on record?
**A.** 10400

**Q.** With `O=[N+]([O-])c1ccc(CNc2nc(NCc3cccc(C(F)(F)F)c3)nc3nc[nH]c23)cc1` as the compound, how does the cell count read?
**A.** 7880

**Q.** For `N[C@@H](Cc1cnc[nH]1)C(=O)O`, which cell count is on record?
**A.** 9970

**Q.** With `CC1(C)CCC(NC(=O)[C@@H](N)CCC(=O)O)CC1` as the compound, how does the cell count read?
**A.** 11000
